Compound activity from PubChem.
A selection: hits, their analogues and other compounds. The true share with any hit is near 7.7%.
Sm TGR block: inhibitors of Schistosoma mansoni thioredoxin glutathione reductase. AID 485364. Potency, µM (top dose mostly 114 µM), for the others: at the top dose activity change, negative = inhibition, usual class: inhibitors. Q962Y6. purified TGR, DTNB reduction, TNB absorbance 405 nm. 360,000 tested, 3% active; note: potency is the fitted concentration of half-maximal effect; nearly all actives have a fitted effect of over 60% in size
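Kinetic colorimetric format: TGR-catalysed, NADPH-driven DTNB reduction monitored via TNB absorbance. Enzyme dispensed at 20 nM; compound exposure 15 min at room temperature before reaction start.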
Tb PYK inh: inhibitors of Trypanosoma brucei pyruvate kinase. 410,000 tested, 0.12% active. TbPYK enzyme, Kinase-Glo Plus ATP luminescence, 45 min. Potency, µM (series often up to 76.8 µM), without a hit: at the highest dose activity, negative = inhibition, actives largely listed as inhibitors; note: potency is the fitted concentration of half-maximal effect; nearly all actives have a fitted effect of over 50% in size
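Luminescent Kinase-Glo Plus end-point after 45 min room-temperature reaction of T. brucei pyruvate kinase started with 130 uM ADP (final). Buffer TEA 50 mM pH 7.2 with KCl, MgCl2, BSA, Tween-20; titration-based qHTS with fitted concentration-effect curves.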
Giardia FBPA inh: inhibitors of Giardia lamblia fructose-1,6-bisphosphate aldolase | A8B2U2 | purified Giardia FBPA | Potency, µM (top dose mostly 59.6 µM), without a hit: at the top dose activity, negative = inhibition, most hits filed as inhibitors | 290,000 tested, 0.71% active; note: potency is the fitted concentration of half-maximal effect; nearly all actives have a fitted effect of over 55% in size
Target sequence (A8B2U2 whole entry, looked up): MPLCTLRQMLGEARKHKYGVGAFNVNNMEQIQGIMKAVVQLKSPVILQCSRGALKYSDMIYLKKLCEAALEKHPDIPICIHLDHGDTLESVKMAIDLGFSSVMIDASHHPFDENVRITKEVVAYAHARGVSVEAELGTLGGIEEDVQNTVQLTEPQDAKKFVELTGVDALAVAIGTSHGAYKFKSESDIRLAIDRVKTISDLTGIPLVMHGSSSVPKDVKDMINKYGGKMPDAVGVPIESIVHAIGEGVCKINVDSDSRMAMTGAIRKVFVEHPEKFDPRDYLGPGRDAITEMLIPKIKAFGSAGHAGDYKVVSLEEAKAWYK
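40 nM FBPA preincubated 10 min at RT with compound (up to 57.5 uM final), then substrate plus GAPDH/TPI/NAD/arsenate coupling and diaphorase/resazurin added. Fluorescence read after 20 min at RT, 525/598 nm.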
FMDV antiviral: antivirals against foot and mouth disease virus; FMDV antiviral cell-based qHTS; Potency, µM (titrated, usually from 57.9 µM), for inactives: top-dose activity change, negative = inhibition, most hits filed as inhibitors; 410,000 tested, 1.2% active; calls by dose curve; tested in HEK293T cells; note: read-out not given here; potency is the fitted concentration of half-maximal effect; nearly all actives have a fitted effect of over 45% in size
RE007 growth inh: less growth of the S. pombe RE007 Vpr strain | S. pombe RE007 Vpr strain, BacTiter-Glo ATP luminescence, 24 h | Potency, µM (titrated, usually from 92.2 µM), for the others: top-dose activity change, negative = less growth, most hits filed as inhibitors | 360,000 tested, 0.21% active | AID 651644; active = well fitted falling curve with a large enough effect; inconclusive = small, poorly fitted or top-dose-only effect; inactive = no such curve, though single readings can be large or run the other way; note: potency is the fitted concentration of half-maximal effect; nearly all actives have a fitted effect of over 50% in size
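Fission yeast strain RE007, carrying one chromosomally integrated HIV-1 vpr copy, was seeded at OD 0.01 in PMG+AL medium with 23 nL pinned compound. After 24 h at 30 °C and 99% humidity, viability was read by BacTiter-Glo luminescence.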
HCMV antiviral: inhibitors of human cytomegalovirus | 410,000 tested, 4.5% active | AID 1259415 | activity change, negative = inhibition, % at 57.5 µM | HFF cells, HCMV-luciferase reporter, 72 h; hits give low values; in the data active = activity change below about -60%; inconclusive = no clear call, values can overlap the other calls; inactive = above about -39%
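Cell-based, HFFs, 1000 cells/well, 16 h 37C; cpds in DMSO + HCMV-luc, MOI 1 PFU/cell; 72 h 37C; OneGlo luminescence after 5 min RT; norm. to buffer vs Salinomycin 10uM.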
An asterisk follows results filed as active; [ ] = another dose, or the depositor's remark. Unless noted, calls come from the whole dose curve; as a rule, active = well fitted curve in the direction sought with a large enough effect; inconclusive = small, poorly fitted or top-dose-only effect, or another doubt; inactive = no such curve, though single readings can be large; an effect the other way counts as inactive or inconclusive. % is set by controls: 0 for no effect and ±100 for the full control effect.

How did COC(=O)C1=C(C)N(c2ccc(C)c(C)c2)/C(=C/c2ccco2)C1=O do in these assays?
Sm TGR block: 35µM*; Tb PYK inh: 1%; Giardia FBPA inh: -10%; FMDV antiviral: inconclusive; RE007 growth inh: -4%

Results for Cc1csc(SCC(=O)Nc2ccccc2C)n1 ?
Sm TGR block: 4%; Tb PYK inh: 2%; FMDV antiviral: 10%; RE007 growth inh: 12%; HCMV antiviral: -16

Results for CC(=O)c1ccc(NC(=O)CN2CCN(c3ccccc3)CC2)cc1 ?
Sm TGR block: -14%; Tb PYK inh: 3%; Giardia FBPA inh: -24%; FMDV antiviral: 5%; RE007 growth inh: -10%; HCMV antiviral: 11

What do the screens show for `Cc1ccc(Cl)cc1NC(=O)Cn1c(=O)cc(C)c2c(C)nn(C)c21`?
Sm TGR block: 1%; Tb PYK inh: -5%; FMDV antiviral: inconclusive; HCMV antiviral: -6

How did COc1cc2nc(N(C)C)c(CNC3CCOC(C)(C)C3)cc2c(OC)c1OC (stereo unspecified) do in these assays?
FMDV antiviral: -12%

What do the screens show for `Cc1ccc(-c2nc3c(c(=O)[nH]c(=O)n3Cc3ccccc3)n2C)s1`?
Sm TGR block: -11%; Giardia FBPA inh: 2%

What do the screens show for `Nc1nc(-c2ccco2)c(-c2ccco2)s1`?
Sm TGR block: 20µM*; Tb PYK inh: -9%; Giardia FBPA inh: inconclusive; FMDV antiviral: -11%; RE007 growth inh: -2%; HCMV antiviral: -26

How did Cc1ccc(S(=O)(=O)N2CCN(C(=O)N(C)C)CC2)cc1C do in these assays?
Sm TGR block: -19%; Tb PYK inh: 6%; Giardia FBPA inh: 4%; FMDV antiviral: -22%; RE007 growth inh: -3%; HCMV antiviral: -10

Results for CC(C)=NOC[C@@H](C)[C@H](OCc1ccccc1)C(C)C ?
Giardia FBPA inh: -1%[12.9 µM]

Results for CC(=O)c1ccc(NC(=O)C(C)N2CCN(C/C=C/c3ccccc3)CC2)cc1 (stereo unspecified) ?
Sm TGR block: 4%; Tb PYK inh: 2%; Giardia FBPA inh: 7%; FMDV antiviral: inconclusive; RE007 growth inh: 4%; HCMV antiviral: 15

Results for O=C1C(=O)N(C(C(=O)NCc2ccccc2)C2CCCC2)c2ccccc21 (stereo unspecified) ?
HCMV antiviral: -9

Results for CCN(CC)c1ccc2nc3ccc(N)cc3[n+](-c3ccccc3)c2c1 ?
Sm TGR block: -31%; Tb PYK inh: inconclusive; FMDV antiviral: inconclusive; RE007 growth inh: 22µM*

How did CCN(CC)CCOC(=O)c1c(C)oc2ccc(OC)cc12 do in these assays?
Sm TGR block: 0%; Tb PYK inh: 0%; Giardia FBPA inh: -9%; RE007 growth inh: -17%; HCMV antiviral: -66*

Results for CCN1CCCC1CNC(=O)c1cnn(-c2nccc(-c3ccccc3OC)n2)c1-c1ccco1 (stereo unspecified) ?
FMDV antiviral: -6%

What do the screens show for `N=c1n(Cc2ccccc2)c2ccccc2n1CC(O)COc1ccc(Cl)cc1Cl` (stereo unspecified)?
Sm TGR block: 8%[57.1 µM]; Tb PYK inh: -2%; Giardia FBPA inh: 0%; FMDV antiviral: 35µM*; RE007 growth inh: 15%; HCMV antiviral: -101*

How did Cc1ccc(Cn2ccc(NC(=O)c3nn(C)cc3[N+](=O)[O-])n2)cc1 do in these assays?
Sm TGR block: -2%; Tb PYK inh: 23%; Giardia FBPA inh: 2%; FMDV antiviral: -5%; RE007 growth inh: -12%; HCMV antiviral: -77*

How did O=C(CSc1nc2cc3ccccc3cc2[nH]1)Nc1cccc(C(F)(F)F)c1 do in these assays?
Sm TGR block: 6%; Tb PYK inh: 1%; FMDV antiviral: 4%; HCMV antiviral: -16

What do the screens show for `CCOc1ccccc1N(CC(=O)N1CCC(C)CC1)S(=O)(=O)c1ccc(C)cc1`?
Sm TGR block: 2%; Tb PYK inh: 1%; FMDV antiviral: 36%; RE007 growth inh: 3%; HCMV antiviral: -19

Results for CCCCn1c(N)c(N(CCC(C)C)C(=O)COC(=O)c2ccc([N+](=O)[O-])s2)c(=O)[nH]c1=O ?
Tb PYK inh: -8%; FMDV antiviral: -23%; RE007 growth inh: -13%; HCMV antiviral: -95*

How did CS(=O)(=O)N1N=C(c2ccco2)CC1c1cccc([N+](=O)[O-])c1 (stereo unspecified) do in these assays?
Sm TGR block: 45µM*; Tb PYK inh: 0%; Giardia FBPA inh: 2%; FMDV antiviral: -8%; RE007 growth inh: 12%; HCMV antiviral: -31

How did COc1ccc(C(C(=O)NC2CCCCC2)N(C(=O)CCl)c2cccc(Cl)c2)cc1 (stereo unspecified) do in these assays?
Sm TGR block: -18%; Tb PYK inh: -2%; Giardia FBPA inh: 0%; FMDV antiviral: 25µM*; RE007 growth inh: -9%; HCMV antiviral: -99*

Results for COc1ccc(-n2ccnc2CN2CCN(C3CCCC3)C(CCO)C2)cc1 (stereo unspecified) ?
Sm TGR block: 25µM*; Tb PYK inh: 1%; Giardia FBPA inh: 1%; FMDV antiviral: -1%; RE007 growth inh: -2%; HCMV antiviral: -22

What do the screens show for `Cc1ccc(-n2c(-c3ccccc3)c[n+]3c2CCC3)cc1`?
Tb PYK inh: 3%; Giardia FBPA inh: 5%; FMDV antiviral: inconclusive; RE007 growth inh: -6%; HCMV antiviral: -95*

Results for Cc1nc(-c2ccc(-n3nncc3-c3ccco3)cc2)cs1 ?
Sm TGR block: 50µM*; Tb PYK inh: -6%; Giardia FBPA inh: -4%; FMDV antiviral: -16%; RE007 growth inh: -15%; HCMV antiviral: -16

How did Cc1[nH]c2ccccc2c1C(=O)CN1C(=O)C(=O)N(C2CCCC2)C1=O do in these assays?
Sm TGR block: -3%; Tb PYK inh: -19%; Giardia FBPA inh: -2%; FMDV antiviral: -14%; RE007 growth inh: 21%; HCMV antiviral: -12

What do the screens show for `Cc1ccc(N2CC(C(=O)Nc3nccs3)CC2=O)cc1Cl` (stereo unspecified)?
Sm TGR block: 2%; Tb PYK inh: -5%; Giardia FBPA inh: 6%; FMDV antiviral: 11%; RE007 growth inh: 4%; HCMV antiviral: -91*

How did Cn1c(=O)c2c(-c3ccccc3Cl)n(-c3cc(Cl)ccc3O)cc2n(C)c1=O do in these assays?
Sm TGR block: 13µM*; Tb PYK inh: -5%; FMDV antiviral: 17%; HCMV antiviral: -9

How did O=C(O)CSC1CC(=O)N(c2ccc(Cl)cc2)C1=O (stereo unspecified) do in these assays?
Sm TGR block: 5%[11.4 µM]; Tb PYK inh: 4%; Giardia FBPA inh: 4%; FMDV antiviral: 8%; RE007 growth inh: 18%; HCMV antiviral: 35

Results for Cc1nc2c(c3c1[nH]c1ccccc13)C(O)CC(C)(C)C2 (stereo unspecified) ?
Sm TGR block: -6%; Tb PYK inh: -11%; Giardia FBPA inh: 7%; FMDV antiviral: inconclusive; RE007 growth inh: inconclusive; HCMV antiviral: -90*
